Growth inhibition data for 21 compounds are collected here from PubChem BioAssay (NCI).

Experiment [1] in a line: NCI Yeast Anticancer Drug Screen. Data for the rad50 strain (AID 155).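 Further: 0% = growth of vehicle-only cultures of the same strain.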 As to conditions: S. cerevisiae rad50 strain growth inhibition; at 50.0 µM; active compounds read high. In a few lines:
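Cells are treated with compound, grown, and their growth is then scored against vehicle-only cultures of the same repair-deficient yeast strain.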

Experiment [2] in a line: NCI Yeast Anticancer Drug Screen. Data for the mec2-1 strain (AID 157). To be noted: S. cerevisiae mec2-1 strain, at 50.0 µM, active compounds read high. The method in brief: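 mec2-1 yeast strain, carrying an alteration in DNA damage repair or cell cycle control, was exposed to compounds; growth inhibition was measured relative to vehicle-treated controls.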
Experiment [3] is described as follows: NCI Yeast Anticancer Drug Screen. Data for the sgs1 mgt1 strain (AID 161).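 Further: 0% = growth of cultures given vehicle only.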 As to conditions: S. cerevisiae sgs1 mgt1 strain, at 50.0 µM, active compounds read high. The method in brief:
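This yeast growth screen uses a strain with defined DNA-repair lesions; compound-treated growth is compared with vehicle-treated growth.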

Experiment [4] is described as follows: NCI Yeast Anticancer Drug Screen. Data for the cln2 rad14 strain (AID 165).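 Further: 0% = growth equal to vehicle treated cultures.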 As to conditions: S. cerevisiae cln2 rad14 strain, at 50.0 µM, active compounds read high. The method in brief:
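Yeast carrying cln2 and rad14 alterations (cell cycle control and DNA damage repair) were exposed to compounds. Growth inhibition was measured against vehicle-treated controls.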

Experiment [5] in a line: NCI Yeast Anticancer Drug Screen. Data for the bub3 strain (AID 167). As to conditions: S. cerevisiae bub3 mutant strain, at 50.0 µM, active compounds read high. The method in brief:
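Part of a panel of yeast mutants defective in DNA damage repair or cell cycle regulation. Each strain is grown with compound, and inhibition is calculated relative to solvent-treated cultures.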

Experiment [6] in a line: NCI Yeast Anticancer Drug Screen. Data for the mlh1 rad18 strain (AID 175). As to conditions: S. cerevisiae mlh1 rad18 strain growth inhibition; at 50.0 µM; active compounds read high. In a few lines: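 Growth inhibition of the yeast strain was measured after compound exposure and expressed relative to vehicle-treated controls. The strain carries defined defects in DNA damage repair.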

Structures are written as SMILES. This is part of a sample that, as a whole, favours compounds with a hit. Of some 79,000 tested, about 15% had one in any assay. Unmarked numbers belong to inactive results. Activity calls are given as the source filed them. No stated cut-off is given here; in the data, active means growth inhibition above about 70%; inactive means the rest.

For the compound `NC(=O)NC(O)C(Cl)(Cl)Cl` (stereo unspecified), the growth inhibition in experiment [1] was -12.1%; in experiment [2] it was -33.9%; in experiment [3] it was -24.9%; in experiment [4] it was -42%; in experiment [5] it was -32.6%; in experiment [6], -29.4%.
Consider `C1CCC(N2CSC3CCCCC32)CC1` (stereo unspecified), for which the growth inhibition is -0.65% in experiment [1]; -12.2% in experiment [2]; 4.35% in experiment [3]; -18.2% in experiment [4]; 16.2% in experiment [5]; 5.6% in experiment [6].
On to `CNc1ccccc1C(=O)O`, for which the growth inhibition in experiment [1] was -19.8%; in experiment [2] it was -7.3%; in experiment [3] it was 10.5%; in experiment [4] it was -9.75%; in experiment [5], -12.2%; in experiment [6], 3.15%.
Regarding `COc1ccc2c(c1OC(C)=O)-c1cc(OC(C)=O)cc3c1C(C2)N(C(=O)CN(CCCl)CCCl)CC3` (stereo unspecified), the growth inhibition in experiment [1] was -6.4%; in experiment [2], -6%; in experiment [3] it was -1.95%; in experiment [4], -13%; in experiment [5], -0.05%; in experiment [6], -6.6%.
On to `CCCCOP(=O)(Nc1ccc(Cl)cc1)OCCCC`, for which the growth inhibition in experiment [1] is 99.3% (active); in experiment [2] it was 99.7% (active); in experiment [3], 99.5% (active); in experiment [4], 99.2% (active); in experiment [5] it was 99.4% (active); in experiment [6], 99.5% (active).
For `CC(C)CCN(CCc1ccccc1[N+](=O)[O-])CCC(C)C`, the growth inhibition in experiment [1] is 12.1%; in experiment [2], -7.45%; in experiment [3] it was -8.7%; in experiment [4], -36.9%; in experiment [5], 44.1%; in experiment [6], 38.6%.
Consider `COc1cc2c(cc1OC)-c1c3c(cc4c1[C@H](C2)N(C)CC4)OCO3`, for which the growth inhibition in experiment [1] was -5%; in experiment [2], -7.7%; in experiment [3], -19.8%; in experiment [4] it was 6.75%; in experiment [5], -14.2%; in experiment [6] it was -25.5%.
For `CCCCOP(O)(=S)OCCCC.[Tb]`, the growth inhibition in experiment [1] was -19%; in experiment [2] it was 14.6%; in experiment [3], -14.6%; in experiment [4], 29.1%; in experiment [5], -14.8%; in experiment [6], 17.9%.
`Cn1nnnc1NC#N`: the growth inhibition in experiment [1] is -9.15%; in experiment [2], 4.85%; in experiment [3], 1%; in experiment [4], 6.7%; in experiment [5], 23.4%; in experiment [6], -4.25%.
Take `O=[As]c1ccc2c(c1)NC(O)=CO2` (stereo unspecified): the growth inhibition is 21.9% in experiment [1]; 38.6% in experiment [2]; 20.7% in experiment [3]; 27.9% in experiment [4]; 20.4% in experiment [5]; 32.5% in experiment [6].
Consider `COc1ccccc1OC` (tested in a mixture with another compound), for which the growth inhibition is 22.5% in experiment [1]; 16.7% in experiment [2]; 26.4% in experiment [3]; -17.4% in experiment [4]; 14.2% in experiment [5]; 16.2% in experiment [6].
With `O=[N+]([O-])NC1=NCCN1CCCl`, the growth inhibition is -17.2% in experiment [1]; -13.6% in experiment [2]; -4.6% in experiment [3]; -25.1% in experiment [4]; -12.6% in experiment [5]; 9.15% in experiment [6].
For the compound `CC1(C)CC(N2CCCCC2)=CC(=[N+]2CCCCC2)C1`, the growth inhibition in experiment [1] is -6.55%; in experiment [2], -2%; in experiment [3], 22.3%; in experiment [4] it was 0.1%; in experiment [5] it was -5.85%; in experiment [6], -10.6%.
Consider `Cc1cccc(NC(N)=S)c1`, for which the growth inhibition in experiment [1] was 11.6%; in experiment [2] it was 1.55%; in experiment [3] it was 5.65%; in experiment [4], -4.35%; in experiment [5], -8.15%; in experiment [6], 8.35%.
For `O=C(Nc1c(O)[nH]c(=S)[nH]c1=O)c1ccco1`, the growth inhibition in experiment [1] is -24.1%; in experiment [2] it was -4.8%; in experiment [3], -10.8%; in experiment [4], -4.35%; in experiment [5] it was -13.2%; in experiment [6], -16%.
For the compound `CN(C)P(=O)(N(C)C)N1CCCCC1`, the growth inhibition was -6.35% in experiment [1]; -10.2% in experiment [2]; 0.3% in experiment [3]; -22% in experiment [4]; -23.6% in experiment [5]; -4.3% in experiment [6].
`CC(=O)Nc1cc(Cl)c([N+](=O)[O-])cc1C`: the growth inhibition was -14.9% in experiment [1]; -4.15% in experiment [2]; -12.4% in experiment [3]; -79.1% in experiment [4]; 0.75% in experiment [5]; 11.6% in experiment [6].
For `O=[N+]([O-])c1cccc2ncccc12`, the growth inhibition in experiment [1] was -2.95%; in experiment [2], -14.4%; in experiment [3], 18.4%; in experiment [4], -6.55%; in experiment [5], 17.7%; in experiment [6], 9.3%.
Turning to `Nc1ncn[nH]1`, the growth inhibition in experiment [1] was -5.05%; in experiment [2], 11.7%; in experiment [3] it was -7.75%; in experiment [4], 7.9%; in experiment [5], 18.6%; in experiment [6], -3.25%.
On to `O=C(CN1C(=O)C2CCCCC2C1=O)N1CC1` (stereo unspecified), for which the growth inhibition was -7.8% in experiment [1]; 0.1% in experiment [2]; -11.7% in experiment [3]; 5.85% in experiment [4]; -6.6% in experiment [5]; -9.3% in experiment [6].
Take `CCC(O)C[As](=O)(O)c1ccccc1OC` (stereo unspecified): the growth inhibition is 5.75% in experiment [1]; 20.2% in experiment [2]; 2% in experiment [3]; -1.6% in experiment [4]; 18.1% in experiment [5]; -1.65% in experiment [6].
